The whole screen tested about 69,000 compounds, of which about 8,600 (12%) showed an effect of 50% or more. The entries come from a sample that favours strong results as a whole.
System: Plasmodium berghei
Assay: Screen against P. berghei liver stage (PbLuc), transformed with Luciferase, at 10uM
Type: functional, HepG2
Conditions: tested at 10 uM

Row | SMILES | INHIBITION
1 | Cc1csc(CN2CCC[C@]3(C[C@@H](Oc4ccccn4)CO3)C2)n1 | 64.4%
2 | CCN(c1ccc(C(=O)NCCCN2CCCC2)cc1)S(=O)(=O)CC | -7.11%
3 | COc1ccc(C(C)NCc2cnnn2C)cc1F (stereo unspecified) | 36.6%
4 | COc1cccc(CN2CCc3nc(C(=O)NCC(C)C)sc3CC2)c1 | 84.5%
5 | Cc1c(NC(=O)N(C)CCn2cnnc2)cccc1OC1CCCC1 | 13.3%
6 | O=C1[C@H]2CN(C3CCOCC3)C[C@H]2CN1Cc1cccnc1 | 92%
7 | COC(=O)CN1CCC(C(F)(F)F)CC1 | -8.9%
8 | O=C(c1ccc(Cl)o1)N1CCCC1c1nnc2n1CCCCC2 (stereo unspecified) | 29.8%
9 | CN(C)c1nccc(C2CCCN2S(=O)(=O)c2cn(C)cn2)n1 (stereo unspecified) | 12.3%
10 | CC(=O)c1ccc(S(=O)(=O)Nc2cnn(C3CCOCC3)c2)cc1 | -24.1%
11 | O=C(NCC(Cc1cccc(F)c1)N1CCCC1=O)C1CCCC1 (stereo unspecified) | 0.923%
12 | N#Cc1ccc(OC2CCN(C(=O)c3ccc(Br)o3)CC2)nc1 | -0.532%
13 | CC(C)c1cc(C(=O)N2CCOC3(CCCC3)C2)no1 | 50.4%
14 | Cc1nc(O)cc(CN2C[C@H](NC(=O)C3CCC3)[C@@H](C3CC3)C2)n1 | 18.9%
15 | Cc1cc(NC(=O)C(C)C)n(-c2nc(C)c(C)c(=O)[nH]2)n1 | 93.2%
16 | O=S(=O)(NC1=NCN(CCc2cccs2)CN1)c1ccc(Cl)cc1 | 17%
17 | CO[C@H]1CN(C(=O)c2ccc[nH]2)[C@@H]2COC[C@H]12 | -29%
18 | CN(C)CC1CN(Cc2cc(Cl)cc3cccnc23)CCO1 (stereo unspecified) | 23.4%
19 | COc1ccc(CNCCc2cc(F)cc3c2OCOC3)c(OC)c1 | 30%

Row | SMILES | INHIBITION
20 | CCOc1c(Br)cc(CNC(C)c2nnc3n2CCC3)cc1OC (stereo unspecified) | 50.8%
21 | O=C1CCCN1Cc1noc(-c2ccc(Cl)cc2)n1 | -66%
22 | Cc1cc(CNc2ccnn2CC(C)C)ccc1-n1cncn1 | 89.7%
23 | CCN(CC)CCNC(=O)CCc1c(C)nn(-c2cccc(Cl)c2)c1C | 48%
24 | Cc1ccc(S(=O)(=O)N2C[C@H]3C[C@H](NC(=O)c4cscn4)[C@H]3C2)cc1 | 25.6%
25 | NC(=O)NC1CCN(Cc2ccccc2OCC(F)(F)F)CC1 | 6.7%
26 | CN(c1ncc(C(N)=O)cc1Cl)C1CCC(c2ccccc2)CC1 (stereo unspecified) | 38.1%
27 | Cc1cnc(CN2CCCC2c2cnn(C)c2)cn1 (stereo unspecified) | -11.4%
28 | COc1cc(F)c(NC(=O)N(C)CCNC(=O)N(C)C)cc1F | 36.3%
29 | CNC(=O)[C@@H](CC(C)C)N1CCC[C@H]1C(=O)N(C)Cc1cccnc1 | 45.1%
30 | Cc1cc(NCCCNc2cccnc2)n2nc(C)c(C)c2n1 | 3.945%
31 | Cc1ccc2c(n1)N(CCN(C)C)CCN(C(=O)c1ccco1)C2 | 54.4%
32 | COc1cccc(CN(C)C(=O)c2ccc(NC(C)=O)s2)c1OC | 61.1%
33 | CC(=O)N1CC(=O)N(c2ccccc2)CC12CCN(Cc1nccs1)C2 (stereo unspecified) | -0.912%
34 | COCCN(C)C[C@@H]1CN(Cc2ccnc3ccccc23)C[C@@H]1CO | 17.5%
35 | Cc1ccc(Oc2ncccc2CNS(=O)(=O)N2CCOCC2)cn1 | 70.1%
36 | Cc1ccnc(NC(=O)CCNC(=O)c2ccccc2Cl)c1 | 30.2%
37 | CCN(C)c1nccc(N2CCN[C@H]3CS(=O)(=O)C[C@H]32)n1 | 40.9%
38 | Cc1ccc(-c2nc(CN3CCCC3Cn3cc(C)cn3)no2)cc1 (stereo unspecified) | 51.3%

Row | SMILES | INHIBITION
39 | Cc1cccc(CN2CCC3(CC2)NC(=O)C[C@H]3c2cnn(C)c2)n1 | 1.61%
40 | CC[C@@H]1N(CC2CC2)CCC[C@]12CCC(=O)N2CCOC | 4.2%
41 | Cc1ccccc1OC1CCN(CC(=O)Nc2ccn(C)n2)CC1 | 15.1%
42 | CC1CCCN(C(=O)c2ccc(-c3ccco3)o2)C1 (stereo unspecified) | -22.2%
43 | CC(C)CC(=O)NCc1cccc(OCCN(C)C2CCOCC2)c1 | 71.3%
44 | O=C(O)c1ccccc1-c1ccc(CN2CCC(CO)CC2)cn1 | 9.98%
45 | O=C1CCCN1CCCC(=O)N1CCCCC1c1ccc(F)cc1 (stereo unspecified) | 74.9%
46 | Cc1ccc(S(=O)(=O)NCCc2nnc[nH]2)c2cccnc12 | 33.7%
47 | OC1CCN(c2cncc(CCC3CCCN3)n2)CC1 (stereo unspecified) | 9.575%
48 | Cc1cccc(CNC(=O)Nc2ccn(CCN(C)C)n2)c1 | -23.8%
49 | Cc1cc(C)cc(N(C)S(=O)(=O)c2cc(C(=O)O)cs2)c1 | 34.7%
50 | CCOCC(=O)N1C[C@@H](O)[C@H](NC(C)=O)C1 | 4.41%
51 | CN(C)C(CNc1c(NCc2ccco2)c(=O)c1=O)c1ccccc1 (stereo unspecified) | 4.48%
52 | CCn1ccc2ccnc(CC3CN(C(=O)c4ccc(F)cc4)C3)c21 | 16.5%
53 | CC(=O)c1cccc(NC(=O)CN2CCCCC2C2OCCO2)c1 (stereo unspecified) | 1.81%
54 | CC(C)CN(CC(O)c1ccccc1)C(=O)NC(C)C (stereo unspecified) | 40.9%
55 | O=C(c1ccoc1)N1CC[C@H]2C[C@@H](c3nnc(C4CC4)o3)O[C@@H]2C1 | 35.8%
56 | COCCn1ccnc1C1CCCN(c2ncnc3c2CCC3)C1 (stereo unspecified) | 57.5%

Source: ChEMBL document CHEMBL4513216, “Probing the Open Global Health Chemical Diversity Library for Multistage-Active Starting Points for Next-Generation Antimalarials” (ACS Infect Dis, 2020)
